For seven compounds, Potency and outcome results are on record in PubChem BioAssay (Tox21).

Structures are written as SMILES. Where “and” joins values, the source holds several entries; their conditions need not be identical. Equal entries are not always repeated. Results filed as inconclusive are left out. A structure can be active in one record and inactive in another. Calls of active or inactive are those of the source. Unless noted, the call rests on the fitted dose curve; in most records, active means well fitted curve in the direction sought with a large enough effect in the repeat runs; inconclusive means weak or mixed curves; inactive means no such curve, though single readings can be large; an effect the other way counts as inactive or inconclusive.

A short description of test [1]: qHTS assay to identify aromatase inhibitors - cell viability counter screen (AID 743084;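 further: cells stimulated with testosterone during compound exposure; nearly all actives have a fitted effect of over 55% in size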; further: potency means the concentration at half of the fitted maximal effect). (In general: In qHTS, concentration-response curves come from the screen itself.)
The target in test [2] is Aryl hydrocarbon receptor (Homo sapiens) (UniProt P35869). The test can be described thus: qHTS assay to identify small molecule that activate the aryl hydrocarbon receptor (AhR) signaling pathway (AID 743085). Further: nearly all actives have a fitted effect of over 15% in size. Further: potency means the concentration at half of the fitted maximal effect.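 On activation: HG2L7.5c1 human HepG2 liver cells with stably integrated DRE-driven firefly reporter; series mostly up to about 70 µM.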 In a few lines:
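A multiplexed format paired cell viability (CellTiter-Fluor fluorescence) with AhR-dependent luciferase output (ONE-Glo luminescence) in the same wells of HepG2 DRE-luc cells after 24 h compound exposure at 37C.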

A short description of test [3]: qHTS assay to identify small molecule that activate the aryl hydrocarbon receptor (AhR) signaling pathway - cell viability counter screen (AID 743086).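 Further: HepG2 liver cells carrying the AhR DRE luciferase reporter; series mostly up to about 70 µM; nearly all actives have a fitted effect of over 45% in size.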 An outline of the steps: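 HepG2-AhR-luc (HG2L7.5c1) cells, 4000/well, treated 24 h at 37 C with compound; viability measured as CellTiter-Fluor fluorescence after 30 min in the same wells as the luciferase read.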

Test [4] can be described thus: qHTS assay for small molecule agonists of the antioxidant response element (ARE) signaling pathway - cell viability counter screen (AID 743203; calls by dose curve; further: nearly all actives have a fitted effect of over 55% in size). An outline of the steps:
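Luminescence read-out (CellTiter-Glo, 30 min at room temperature) measured cell viability in the same wells as the ARE beta-lactamase reporter. HepG2 ARE-bla cells were treated with compounds for 16 hrs at 37C/5% CO2.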

A short description of test [5]: qHTS assay for small molecule activators of the heat shock response signaling pathway - cell viability counter screen (AID 743209). Further: nearly all actives have a fitted effect of over 50% in size. Further: potency means the concentration at half of the fitted maximal effect. In a few lines: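 HSE-bla HeLa; 1500 cells/well; overnight 37 C, 5% CO2; compound 5 h 37 C; LiveBLAzer B/G substrate 2.5 h RT; CellTiter-Glo 30 min RT; luminescence.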
Test [6] in a line: qHTS assay to identify small molecule agonists of the peroxisome proliferator-activated receptor delta (PPARd) signaling pathway - cell viability counter screen (AID 743211). Further: nearly all actives have a fitted effect of over 55% in size. Further: potency means the concentration at half of the fitted maximal effect. An outline of the steps: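 Tox21 library compounds, delivered in DMSO, were incubated 17 h with PPARd-bla HEK293H cells; cytotoxicity was taken from CellTiter-Glo luminescence read 30 min after reagent addition.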

Test [7] is described as follows: qHTS assay to identify small molecule antagonists of the peroxisome proliferator-activated receptor delta (PPARd) signaling pathway - cell viability counter screen (AID 743213). Further: nearly all actives have a fitted effect of over 50% in size. Further: potency means the concentration at half of the fitted maximal effect. An outline of the steps:
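HEK293H cells with the PPARd UAS-bla reporter, co-treated 17 h at 37 C with compounds and L165041 (300 nM final), were lysed with CellTiter-Glo. Luminescence indicated viable cell content.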

A short description of test [8]: qHTS assay to identify small molecule agonists of the farnesoid-X-receptor (FXR) signaling pathway - cell viability counter screen (AID 743218). Further: nearly all actives have a fitted effect of over 45% in size. Further: potency means the concentration at half of the fitted maximal effect. An outline of the steps:
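Luminescence from CellTiter-Glo, read after 30 min at RT, reports viability of GeneBLAzer FXR-UAS-bla HEK 293T cells treated 16 h with compounds in the wells used for the beta-lactamase reporter.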

A short description of test [9]: qHTS assay to identify small molecule antagonists of the farnesoid-X-receptor (FXR) signaling pathway - cell viability counter screen (AID 743221; active means well fitted cell-killing curve with a large enough effect in the repeat runs, not every such curve was filed as active; further: nearly all actives have a fitted effect of over 50% in size). An outline of the steps:
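Cytotoxicity is taken from ATP luminescence (CellTiter-Glo, 30 min, room temperature) in FXR-bla HEK 293T cells previously incubated 16 h at 37 C with compound and chenodeoxycholic acid at 50 uM final.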

Test [10] is described as follows: qHTS assay for small molecule agonists of the antioxidant response element (ARE) signaling pathway (AID 743202; active means well fitted activation curve with a large enough effect in the signal ratio in the repeat runs, not every such curve was filed as active; the % refers to the signal ratio; further: potency means the concentration at half of the fitted maximal effect). An outline of the steps:
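HepG2 ARE-bla cells; 16 h treatment at 37 C; FRET-based beta-lactamase fluorescence read after 2 h substrate incubation at room temperature.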

Test [11] can be described thus: qHTS assay for small molecule activators of the heat shock response signaling pathway (AID 743210; active means well fitted activation curve with a large enough effect in the signal ratio in the repeat runs, with a control signal flat, not every such curve was filed as active; the % refers to the signal ratio;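 further: HeLa cells with beta-lactamase reporter driven by heat shock elements; series mostly up to about 63 µM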). An outline of the steps: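 Following overnight attachment, HSE-bla HeLa cells received test compounds for 5 h at 37 C; beta-lactamase activity was then detected via FRET substrate fluorescence.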
Test [12] has as its target Peroxisome proliferator-activated receptor gamma (Homo sapiens) (UniProt P37231). The test can be described thus: qHTS assay to identify small molecule agonists of the peroxisome proliferator-activated receptor gamma (PPARg) signaling pathway (AID 743094; active means well fitted activation curve with a large enough effect in the signal ratio in the repeat runs, not every such curve was filed as active; the % refers to the signal ratio). An outline of the steps: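 HEK293H PPARg-bla cells, 5 h settle at 37C/5% CO2; compound (DMSO) 17 h, 37C; B/G FRET substrate 1 h RT; fluorescence intensity read-out. qHTS format.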

For test [13], the target named is Peroxisome proliferator-activated receptor delta (Homo sapiens) (UniProt Q03181). The test can be described thus: qHTS assay to identify small molecule agonists of the peroxisome proliferator-activated receptor delta (PPARd) signaling pathway (AID 743212; calls by dose curve). In a few lines:
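Tox21 library screened in GeneBLAzer PPARd UAS-bla HEK293H cells. After compound treatment at 37 C, a FRET-based beta-lactamase substrate was applied for 2 h and fluorescence recorded.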

Test [14] shares this target. Kind of test: qHTS assay to identify small molecule antagonists of the peroxisome proliferator-activated receptor delta (PPARd) signaling pathway (AID 743215; active means well fitted inhibition curve with a large enough effect in the signal ratio in the repeat runs, not every such curve was filed as active; the % refers to the signal ratio;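 further: cells stimulated with agonist L165041 at 300 nM final during compound exposure; series mostly up to about 62 µM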). In a few lines: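 HEK293H GeneBLAzer PPARd UAS-bla reporter cells; cpd + L165041 300 nM final, 17 h 37 C; LiveBLAzer B/G FRET substrate 2 h RT; fluorescence intensity read-out. Antagonist mode.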
The target in test [15] is Bile acid receptor (Homo sapiens) (UniProt Q96RI1). The test can be described thus: qHTS assay to identify small molecule agonists of the farnesoid-X-receptor (FXR) signaling pathway (AID 743220; active means well fitted activation curve with a large enough effect in the signal ratio in the repeat runs, not every such curve was filed as active; the % refers to the signal ratio). In a few lines: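 FXR-UAS-bla HEK 293T cells carrying a UAS-driven beta-lactamase reporter were plated for 5 h at 37C/5% CO2, then exposed to DMSO-dissolved Tox21 10K compounds for 16 h at 37C. A LiveBLAzer B/G FRET substrate was loaded for 2 h at room temperature before fluorescence reading.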
Chain of Bile acid receptor (Homo sapiens) (Q96RI1 whole entry, looked up): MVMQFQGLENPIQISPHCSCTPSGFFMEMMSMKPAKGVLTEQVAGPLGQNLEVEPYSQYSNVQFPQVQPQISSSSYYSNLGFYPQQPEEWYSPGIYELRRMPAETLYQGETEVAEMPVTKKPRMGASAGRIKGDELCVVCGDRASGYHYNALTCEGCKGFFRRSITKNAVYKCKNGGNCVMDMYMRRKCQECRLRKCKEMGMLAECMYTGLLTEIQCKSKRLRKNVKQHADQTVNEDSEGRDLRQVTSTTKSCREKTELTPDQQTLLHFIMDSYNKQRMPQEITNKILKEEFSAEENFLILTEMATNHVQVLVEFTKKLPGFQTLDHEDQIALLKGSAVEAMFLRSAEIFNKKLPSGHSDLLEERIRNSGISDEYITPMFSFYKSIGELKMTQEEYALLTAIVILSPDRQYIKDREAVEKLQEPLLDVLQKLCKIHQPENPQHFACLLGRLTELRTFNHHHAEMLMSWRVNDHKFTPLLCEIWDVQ

Test [16] concerns the target Vitamin D3 receptor (Homo sapiens) (UniProt P11473). The test can be described thus: qHTS assay to identify small molecule agonists of the vitamin D receptor (VDR) signaling pathway (AID 743222; calls by dose curve). In a few lines:
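Beta-lactamase reporter readout (LiveBLAzer B/G FRET, 2 h RT) in VDR-bla cells after 16 h compound treatment at 37C, 5% CO2; cells pre-incubated 4 h before pin transfer of DMSO solutions.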

Test [17] has as its target Peroxisome proliferator-activated receptor gamma (Homo sapiens) (UniProt P37231). Kind of test: qHTS assay to identify small molecule antagonists of the peroxisome proliferator-activated receptor gamma (PPARg) signaling pathway (AID 743191; calls by dose curve; further: series mostly up to about 63 µM; nearly all actives have a fitted effect of over 30% in size). An outline of the steps: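 GeneBLAzer PPARg UAS-bla HEK293H cells, 5 h post-plating, exposed to compounds 17 h at 37C. LiveBLAzer B/G FRET substrate added for 1 h at room temperature; beta-lactamase reporter read by fluorescence intensity.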

Test [18] in a line: qHTS assay to identify small molecule antagonists of the peroxisome proliferator-activated receptor gamma (PPARg) signaling pathway - cell viability counter screen (AID 743194). Further: nearly all actives have a fitted effect of over 55% in size. Further: potency means the concentration at half of the fitted maximal effect. Particulars: Potency: co-treated with 50 nM rosiglitazone unless noted. An outline of the steps: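 Cytotoxicity counter screen in PPARg-bla HEK293H cells, same wells as reporter assay. Compounds plus 50 nM rosiglitazone (final) for 17 h at 37 C, then viability read by CellTiter-Glo luminescence.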

Chain of Aryl hydrocarbon receptor (Homo sapiens) (P35869 whole entry, looked up): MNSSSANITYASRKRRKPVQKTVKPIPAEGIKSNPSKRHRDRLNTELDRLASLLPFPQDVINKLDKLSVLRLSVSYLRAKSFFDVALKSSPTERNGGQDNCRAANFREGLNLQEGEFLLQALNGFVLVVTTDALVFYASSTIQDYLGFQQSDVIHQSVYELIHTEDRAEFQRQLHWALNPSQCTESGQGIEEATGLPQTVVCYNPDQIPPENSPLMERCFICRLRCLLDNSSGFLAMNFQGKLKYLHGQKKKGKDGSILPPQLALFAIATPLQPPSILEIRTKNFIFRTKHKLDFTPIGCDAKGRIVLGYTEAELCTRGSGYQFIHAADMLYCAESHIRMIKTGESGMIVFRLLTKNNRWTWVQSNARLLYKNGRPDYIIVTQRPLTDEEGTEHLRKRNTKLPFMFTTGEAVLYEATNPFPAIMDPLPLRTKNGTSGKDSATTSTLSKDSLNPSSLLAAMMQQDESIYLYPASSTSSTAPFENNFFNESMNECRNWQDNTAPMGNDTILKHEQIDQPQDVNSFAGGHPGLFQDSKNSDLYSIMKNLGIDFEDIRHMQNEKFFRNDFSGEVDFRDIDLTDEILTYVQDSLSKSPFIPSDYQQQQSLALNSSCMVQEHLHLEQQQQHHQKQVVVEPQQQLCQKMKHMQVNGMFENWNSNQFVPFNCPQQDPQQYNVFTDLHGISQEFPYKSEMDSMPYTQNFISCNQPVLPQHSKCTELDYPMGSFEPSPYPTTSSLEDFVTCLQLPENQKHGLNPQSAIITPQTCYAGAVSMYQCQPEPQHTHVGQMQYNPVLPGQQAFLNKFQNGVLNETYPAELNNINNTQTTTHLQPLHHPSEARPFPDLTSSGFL
Chain of Peroxisome proliferator-activated receptor gamma (Homo sapiens) (P37231 whole entry, looked up): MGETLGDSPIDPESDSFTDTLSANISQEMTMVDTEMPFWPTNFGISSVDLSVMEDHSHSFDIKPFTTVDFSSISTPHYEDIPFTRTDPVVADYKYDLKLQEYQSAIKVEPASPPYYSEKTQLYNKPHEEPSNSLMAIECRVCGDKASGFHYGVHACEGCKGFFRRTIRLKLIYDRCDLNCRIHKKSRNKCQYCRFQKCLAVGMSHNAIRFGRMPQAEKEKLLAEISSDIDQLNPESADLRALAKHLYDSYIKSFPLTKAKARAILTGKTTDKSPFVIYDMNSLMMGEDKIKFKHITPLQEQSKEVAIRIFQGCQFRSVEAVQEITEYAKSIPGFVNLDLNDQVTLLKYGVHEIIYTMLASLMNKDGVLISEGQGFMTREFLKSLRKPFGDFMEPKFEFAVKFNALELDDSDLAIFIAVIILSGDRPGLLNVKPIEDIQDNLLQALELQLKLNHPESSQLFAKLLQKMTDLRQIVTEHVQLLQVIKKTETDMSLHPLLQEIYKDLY
Chain of Peroxisome proliferator-activated receptor delta (Homo sapiens) (Q03181 whole entry, looked up): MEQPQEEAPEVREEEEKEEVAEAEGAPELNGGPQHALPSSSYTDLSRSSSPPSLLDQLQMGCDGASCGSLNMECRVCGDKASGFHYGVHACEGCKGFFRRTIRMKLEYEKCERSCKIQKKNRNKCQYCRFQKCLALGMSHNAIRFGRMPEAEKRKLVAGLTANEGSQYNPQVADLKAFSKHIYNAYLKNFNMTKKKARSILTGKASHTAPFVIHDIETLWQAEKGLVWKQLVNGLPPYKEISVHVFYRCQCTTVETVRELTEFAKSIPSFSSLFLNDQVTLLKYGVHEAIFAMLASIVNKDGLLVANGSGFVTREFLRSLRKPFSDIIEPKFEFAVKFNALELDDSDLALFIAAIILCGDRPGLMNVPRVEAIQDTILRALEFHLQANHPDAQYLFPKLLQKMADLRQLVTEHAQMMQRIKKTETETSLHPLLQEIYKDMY
Chain of Vitamin D3 receptor (Homo sapiens) (P11473 whole entry, looked up): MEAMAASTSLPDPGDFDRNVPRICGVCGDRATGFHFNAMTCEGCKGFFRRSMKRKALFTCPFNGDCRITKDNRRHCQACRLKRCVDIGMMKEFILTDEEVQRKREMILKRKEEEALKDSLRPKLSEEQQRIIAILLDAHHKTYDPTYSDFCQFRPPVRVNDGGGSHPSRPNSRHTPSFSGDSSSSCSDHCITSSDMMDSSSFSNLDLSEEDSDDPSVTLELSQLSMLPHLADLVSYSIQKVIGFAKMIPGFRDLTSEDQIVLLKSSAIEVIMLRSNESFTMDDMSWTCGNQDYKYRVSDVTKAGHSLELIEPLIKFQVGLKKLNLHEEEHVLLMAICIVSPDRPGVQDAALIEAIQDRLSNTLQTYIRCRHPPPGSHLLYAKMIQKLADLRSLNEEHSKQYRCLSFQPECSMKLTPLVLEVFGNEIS

Regarding `CCCCCCn1cc[n+](C)c1`, the Potency result in test [1], in test [2], in test [3], in test [4], in test [5] and in [6] was “inactive” throughout. In addition, the Potency entry in [7], in test [8] and in test [9] was “inactive” in each case.
As for `CCC[N+]1(C)CCCCC1`, the Potency entry in test [1], in [2], in test [3], in test [10], in test [4] and in test [5] was “inactive” throughout. In addition, the Potency result in test [6], in [7], in test [8] and in test [9] was “inactive” throughout. Also, the compound was called inactive in [11].
Consider `COP(=O)(OC)C(O)C(Cl)(Cl)Cl` (configuration not stated), for which the Potency result in test [1], in test [2], in test [3], in test [4], in test [5] and in test [6] was “inactive” each time. Also, the Potency entry in [7], in test [8] and in test [9] was “inactive” throughout. The call in test [12], in test [11], in [13], in [14], in test [15] and in test [16] was inactive.
`Cc1cc(Cl)ccc1N`: the Potency result in test [1], in [3], in test [17], in [10], in [4] and in [5] was “inactive” throughout. Besides, the Potency result in test [6], in [7], in test [8] and in [9] was “inactive” each time. In addition, the Potency in test [2] was 31.3 µM (active) and 33.6 µM (active). Further, the result in test [12], in test [11], in test [13] and in [14] was inactive.
On to `CCCCCCCCCCn1cc[n+](C)c1`, for which the Potency in test [1] was 24.6 µM (active) and inactive; in test [18] it was 22.1 µM [setting not given] (active) and 24.6 µM [setting not given] (active) and 4.89 µM [setting not given] (active); in test [10], 2.19 µM (active) and 4.85 µM (active) and 2.16 µM (active); in [5], 39.3 µM (active); in test [6], 4.41 µM (active) and 24.6 µM (active) and 35.6 µM (active); in test [7], 22.1 µM (active). Moreover, the Potency in test [8] was 55.5 µM (active) and inactive. Besides, the Potency entry in test [2], in test [17], in [4] and in [9] was “inactive” in each case. The compound was classed as inactive in [12] and in test [11].
As for `O=C(O)C(Cl)Cl`, the Potency result in test [1], in test [2], in [3], in [17], in test [18] and in [10] was “inactive” each time. For the same compound, the Potency entry in test [4], in test [5], in test [6], in test [7], in test [8] and in test [9] was “inactive” each time. Besides, the outcome in [12], in [11], in [13] and in test [14] was inactive.
For the compound `COP(=O)(OC)OC=C(Cl)Cl`, the Potency entry in test [1], in test [2], in test [3], in test [10], in test [4] and in test [5] was “inactive” in each case. Further, the Potency result in test [6], in test [7], in test [8] and in test [9] was “inactive” in each case. Further, the call in test [12], in test [13] and in test [14] was inactive.
